Compounds with a hit are over-represented: about 2.2% of the library has one in this group of screens.
Mm-Cpn inhibitor = blocks the Methanococcus maripaludis chaperonin Mm-Cpn; purified Mm-Cpn ATPase, ADP Transcreener TR-FRET; Potency, µM (titrated, usually from 76.9 µM), for inactives: at the top dose activity, negative = inhibition, hits mostly inhibitors; 0.031% of 330,000 active; note: potency is the fitted concentration of half-maximal effect; % is set by controls: 0 for no effect and ±100 for the full control effect; nearly all actives have a fitted effect of over 80% in size
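Compound-treated chaperonin, 25 nM final, turns over 10 uM ATP at 37°C for 30 min following a 10 min preincubation; ADP generated competes with ADP-d2 for Eu-cryptate antibody, lowering FRET.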
HEK293 tox = cytotoxicity in counter-screen for GLP-1R inverse agonists. AID 624418. Potency, µM (top dose mostly 38.3 µM), for the others: at the top dose activity change, negative = inhibition, actives largely listed as inhibitors. HEK293 cAMP-luciferase reporter cells, luminescence, 24 h. 0.13% of 410,000 active;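 note: loss of luciferase light is scored as toxicity; potency is the fitted concentration of half-maximal effect; % is set by controls: 0 for no effect and ±100 for the full control effect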
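Seeding density was 200 cells/uL; after overnight-length (12 h) culture, 23 nL compounds went on for 24 h at 37 °C. Readout used a luciferase detection reagent, luminescence taken after 12 min at room temperature.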
GLP1R ag = GLP-1 receptor (human) agonism; 0.007% of 380,000 active; HEK293 GLP-1R CRE-luciferase, luminescence, 4-6 h; cells express a hypersensitive GLP-1R form; P43220; Potency, µM (highest dose often 45.6 µM), for inactives: at the highest dose activation, most hits filed as activators; note: potency is the fitted concentration of half-maximal effect; % of control where 0% means no effect
Target sequence (P43220 whole entry, looked up): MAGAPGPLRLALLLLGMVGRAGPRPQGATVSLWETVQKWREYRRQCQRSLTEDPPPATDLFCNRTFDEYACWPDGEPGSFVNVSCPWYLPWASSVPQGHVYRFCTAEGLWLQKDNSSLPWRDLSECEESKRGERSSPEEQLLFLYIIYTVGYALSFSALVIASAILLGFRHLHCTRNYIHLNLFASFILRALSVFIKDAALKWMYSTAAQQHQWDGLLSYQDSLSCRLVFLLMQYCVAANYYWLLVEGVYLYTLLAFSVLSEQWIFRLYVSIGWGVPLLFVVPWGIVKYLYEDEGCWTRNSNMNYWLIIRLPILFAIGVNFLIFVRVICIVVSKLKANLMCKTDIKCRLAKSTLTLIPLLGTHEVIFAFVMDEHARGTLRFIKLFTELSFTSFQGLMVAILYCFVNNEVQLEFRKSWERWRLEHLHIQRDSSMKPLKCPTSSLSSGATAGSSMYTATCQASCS
GLP1R inv ag = inverse agonists of human GLP-1 receptor | Potency, µM (highest dose often 38.3 µM), without a hit: at the top dose activity change, negative = inhibition, actives largely listed as inhibitors | P43220 | AID 624417 | 1.6% of 410,000 active | HEK293 GLP-1R CRE-luciferase, luminescence, 24 h; GLP-1R form is constitutively active; note: potency is the fitted concentration of half-maximal effect; % is set by controls: 0 for no effect and ±100 for the full control effect; nearly all actives have a fitted effect of over 55% in size
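Seeding at 200 cells/uL, 12 h culture, 24 hr compound treatment, then luciferase reagent and a luminescence read; cells are HEK293 stably expressing a constitutively active GLP-1R plus cAMP-responsive luciferase.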
uPA surface inh = cell surface uPA generation inhibition; 0.31% of 330,000 active; Potency, µM (titrated, usually from 38.3 µM), for the others: at the highest dose activity change, negative = inhibition, most hits filed as inhibitors; cell surface uPA generation assay, qHTS; active = well fitted inhibition curve with a large enough effect; inconclusive = small, poorly fitted or top-dose-only effect; inactive = no such curve, though single readings can be large or run the other way; tested in mouse RAW 264.7 cells; note: potency is the fitted concentration of half-maximal effect; % is set by controls: 0 for no effect and ±100 for the full control effect; nearly all actives have a fitted effect of over 55% in size
CCT modulator = modulators of cytosolic chaperonin (CCT/TRiC) activity. purified chaperonin ATPase assay, HTRF ADP detection, 30 min. activity change, % (test concentration not listed), hits read low. 0.3% of 360,000 active; in the data active = activity change below about -30%; note: % is set by controls: 0 for no effect and ±100 for the full control effect
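ATPase activity: ADP formed was measured by HTRF Transcreener (665/615 nm ratio) after 30 min at 37 deg C with 10 uM ATP. Compounds screened at one 76 uM concentration against 40 or 20 nM TRiC in Tris pH 7.4/KCl/MgCl2/DTT buffer.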
* = called active by the depositor; ? = inconclusive; nt = no result shown; [ ] = another dose, or the depositor's remark. Unless noted, calls come from the whole dose curve; as a rule, active = well fitted curve in the direction sought with a large enough effect; inconclusive = small, poorly fitted or top-dose-only effect, or another doubt; inactive = no such curve, though single readings can be large; an effect the other way counts as inactive or inconclusive.

SMILES | Mm-Cpn inhibitor | HEK293 tox | GLP1R ag | GLP1R inv ag | uPA surface inh | CCT modulator
CC(C)Oc1ccc(CNC(=O)CN2C(=O)CCn3nc(-c4cn(C)c5ccccc45)cc32)cc1 | nt | -1% | nt | ? | nt | nt
CCc1ccc(CNC(=O)c2ccc(-n3c(C)cc4c3CCC(C)C4)cc2)cc1 (stereo not drawn) | nt | -12% | nt | 13% | nt | nt
CC1=CC(C)(C)n2c(O)c(N=NC(N)=S)c3cccc1c32 | 0% | ? | 1% | 4.5µM* | -8% | 0
O=[N+]([O-])c1ccc(Sc2cccc3cccnc23)cc1 | -1% | 1% | 7% | 103% | 9% | -5
COc1ccc(/C=N/Nc2nc(Nc3ccccc3)nc(N3CCCCC3)n2)c(OC)c1 | 0% | 5µM* | 3% | ? | 1% | -1
CCOc1ccc(CNC(=O)Cn2ccc3cc(S(=O)(=O)N4CCCCCC4)ccc32)cc1 | -2% | 5% | 5% | ? | 1µM* | 1
CNc1ncnc2sc(-c3ccccc3)cc12 | -2% | 8%[0.307 µM] | ? | -12%[0.307 µM] | -5% | 0
CC(=O)Nc1ccc(N(C(=O)Cn2nnc3ccccc32)C(C(=O)NCc2ccccc2)c2ccc(C)cc2)cc1 (stereo not drawn) | nt | 4% | nt | -3% | nt | nt
COc1ccc(NC2c3ncccc3C(=O)N2Cc2ccccc2)c(OC)c1 (stereo not drawn) | -12% | 6% | 0% | 0% | nt | -4
C=CCN(c1ccccc1)S(=O)(=O)c1ccc2c(c1)NC(=O)C(C)C(=O)N2 (stereo not drawn) | 0% | 2% | -3% | 5% | -10% | -2
COc1ccc(NC(=O)c2cccnc2)c([N+](=O)[O-])c1 | 4% | -4% | -2% | -23% | -15% | -2
O=C1NN(c2ccccc2)C(=O)C1=Cc1ccccc1 | nt | ? | -1% | 4µM* | nt | -1
Cc1ccc(C(CNS(=O)(=O)c2ccc(Br)cc2)N2CCN(C)CC2)cc1 (stereo not drawn) | 1% | -10% | -1% | 7.9µM* | -16% | -2
CCC(CC)C(=O)N1CCc2cc(OC)c(OC)cc2C1COc1ccc2c(C)cc(=O)oc2c1 (stereo not drawn) | nt | -17% | nt | 9% | nt | nt
CCc1ccccc1NC(=O)c1ncoc1-c1ccco1 | nt | 8% | nt | -20% | nt | nt
O=C(Nc1ccc(N2CCCCC2)cc1)c1ccccc1 | -1% | -2% | -4% | ? | ? | -66*
Cc1ccsc1/C=N\NC(=O)c1n[nH]c2c1CCC2 | 4% | ? | -21% | 2.8µM* | -17% | -1
CN(C)CCNC(=O)c1ccc2c(=O)n(Cc3ccc(Cl)cc3)c(=S)[nH]c2c1 | -1% | ? | 7% | 3.2µM* | -5% | 0
CCN(c1ccc(C)cc1C)S(=O)(=O)c1nnc(NC(=O)CC(C)C)s1 | nt | 0% | nt | 0% | nt | nt
COc1ccc(C(=O)N/N=C/c2ccccc2OC(=O)c2ccccc2)cc1 | 2% | -4% | ? | 10µM* | -14% | 0
O=C(CSc1nc(-c2ccc(Cl)cc2)cs1)Nc1cccc([N+](=O)[O-])c1 | 1% | -4% | -2% | 10µM* | ? | 0
Cc1ccccc1CNC(=O)CCSCc1cnn(-c2ccccc2)c1-n1cccc1 | nt | -4% | nt | 10µM* | nt | nt
CC(C)c1cc(NC(=O)CCl)on1 | 2% | ? | -5% | 2% | 6.3µM* | -1
CC(C)Oc1ccc(C(=O)NC2CCCCC2)cc1 | 2% | 5% | -5% | -2% | -12% | -1
CCCCC(=O)Nc1cccc(-c2nc3ccccc3s2)c1 | nt | -4% | nt | ? | nt | nt
SMILES | Mm-Cpn inhibitor | HEK293 tox | GLP1R ag | GLP1R inv ag | uPA surface inh | CCT modulator
COc1cc(NC(=O)c2ccc(NC(=O)N3CCSc4ncccc43)cc2)cc(OC)c1 | nt | 3% | nt | 15% | nt | nt
O=C(NCc1ccccc1)C(=O)Nc1cccc(C(=O)O)c1 | -1% | 2% | -6% | 4.5µM* | 0% | 1
COc1ccc(CC(=O)NCc2nn(-c3ccccc3)nc2C)cc1OC | -2% | 10% | -2% | 12% | -19% | -2
O=C(CC1C(=O)NCCN1C(=O)c1ccc(Cl)cc1)Nc1ccc(F)cc1 (stereo not drawn) | 1% | 1% | -11% | -2% | 13% | -2
Cc1cc(C)c(S(=O)(=O)N2CCN(C(=O)c3ccc4c(c3)OCO4)CC2)c(C)c1 | 0% | -2% | 2% | ? | -1% | -1
Cc1ccc(-n2c(C)cc(/C=N/NC(=O)CN(c3ccc(C)cc3C)S(C)(=O)=O)c2C)cc1 | -1% | -18% | -16% | 10µM* | 9% | -1
CC(=O)c1ccc(NC(=O)c2c3c(nc4ccccc24)C(=O)N(C2CCCCC2)C3)cc1 | nt | 2% | nt | -21% | nt | nt
Cc1cc(C)cc(OC(=O)c2snnc2C)c1 | nt | -3% | nt | 2% | nt | nt
Cc1ccc(N/N=C2\CCS(=O)(=O)c3sccc32)cc1 | 0% | -28% | 15% | 4µM* | 9% | 2
COc1cc(-c2cc(OC)c3c(C)oc(C)c3c(=O)c2)ccc1OC(=O)c1cccc(Cl)c1 | nt | 5% | nt | -17% | nt | nt
CCCN1C(=O)c2[nH]nc(-c3ccccc3O)c2C1c1cccc(OCc2ccccc2)c1 (stereo not drawn) | nt | -12% | nt | ? | nt | nt
Cc1c(C(=O)Nc2cccc(C#N)c2)sc2nc3n(c(=O)c12)CCCCC3 | nt | -1% | nt | ? | nt | nt
CC(C)C(=O)Nc1cccc(COc2ccccc2CN(Cc2ccccc2)C(=O)OC(C)(C)C)c1 | nt | -3% | 5% | 11µM* | -8% | 1
C=CCC[C@@H](Cc1ccc(F)cc1)C(=O)OC[C@@H](NC(=O)[C@@H](CC=C)CC(=O)N[C@@H](CO)Cc1ccccc1)C(C)(C)C | 0% | -22% | -2% | 10µM* | ? | -1
Cc1cc(C)c(S(=O)(=O)N2CCCCC2)cc1N(C)S(=O)(=O)c1ccc(Cl)cc1 | -1% | -8% | -3% | 13µM* | 6% | -2
Cc1nc(S(=O)(=O)N(C)c2ccccc2)c(C#N)c(C)c1Cl | -2% | 62% | -7% | 5.6µM* | -11% | 0
COc1cccc(/C=N/NC(=O)c2cc(-c3ccccn3)nc3ccccc23)c1O | -3% | -3% | 14% | 5µM* | 4% | -7
CCOc1ccc(NC(=O)Cn2nc(Cc3cccnc3)c3ccccc3c2=O)cc1 | nt | -11% | nt | 1% | nt | nt

Assay outcomes (PubChem)
